Cdc25B block = human M-phase inducer phosphatase 2 inhibition; 65,000 compounds, 0.1% hits; AID 368; recombinant Cdc25B, OMFP fluorescence Ex485/Em525; inhibition, %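 (compounds tested at 10 µM final in the well)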; in the data active = inhibition above about 50%
BAP1 inh = blocks human BAP1 ubiquitin-AMC hydrolysis. 72,000 compounds, 0.48% hits. recombinant BAP1, Ub-AMC hydrolysis fluorescence kinetic; stronger effect = lower value. AID 436. Q92560. calls only at 20 µM;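 active = activity remaining at or below 50% of control, provided the compound also passes the data quality filters; inactive = the rest, including low values that fail the filters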;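 also: 100% = DMSO wells rate and 0% = substrate alone blank rate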
HePTP inh = blocks human HePTP tyrosine phosphatase. AID 521. recombinant HePTP phosphatase activity, OD absorbance. inhibition, % at 20 µM. 110,000 compounds, 0.64% hits; in the data active = inhibition above about 50%;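 also: plate controls were vehicle for no effect and reference inhibitor for full effect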
MKP-1 inh = inhibitors of human MKP-1 phosphatase; 65,000 compounds, 0.15% hits; inhibition, %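 (compounds tested at a single concentration somewhere between 10 and 100 µM)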; P28562; recombinant MKP-1, OMFP hydrolysis fluorescence;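 active = inhibition above about 50%, limit read from the data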;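 also: 0% = DMSO max control wells and 100% = wells with enzyme stopped by NaOH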
PLAP act = activators of human placental alkaline phosphatase; activation fold at 20 µM; purified PLAP enzyme, luminescent substrate read-out; stronger effect = higher value; 96,000 compounds, 1.2% hits; in the data active = activation fold above about 2
Target sequence (P05187 whole entry, looked up): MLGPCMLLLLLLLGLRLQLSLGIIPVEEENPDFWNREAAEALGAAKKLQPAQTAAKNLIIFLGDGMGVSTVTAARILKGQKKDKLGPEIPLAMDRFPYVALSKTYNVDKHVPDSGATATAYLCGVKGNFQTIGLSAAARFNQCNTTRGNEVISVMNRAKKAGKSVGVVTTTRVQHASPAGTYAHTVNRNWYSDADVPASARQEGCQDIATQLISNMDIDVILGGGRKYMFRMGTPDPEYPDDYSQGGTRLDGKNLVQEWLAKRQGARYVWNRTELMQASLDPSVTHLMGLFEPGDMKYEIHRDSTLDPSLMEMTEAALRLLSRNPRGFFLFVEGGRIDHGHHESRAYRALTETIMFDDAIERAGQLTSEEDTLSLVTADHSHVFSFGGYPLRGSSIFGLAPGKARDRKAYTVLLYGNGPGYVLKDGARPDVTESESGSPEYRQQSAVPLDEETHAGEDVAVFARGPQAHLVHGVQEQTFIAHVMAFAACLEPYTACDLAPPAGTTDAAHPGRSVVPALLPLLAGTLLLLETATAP
Active calls of the source: *; i = inactive; . = not tested or not shown. This is a sample that favours compounds with a hit; in the whole collection about 1.4% have one here.

SMILES	Cdc25B block	BAP1 inh	HePTP inh	MKP-1 inh	PLAP act
O=C1c2ccccc2CC1Sc1nnc(-c2ccccn2)o1 (stereo unspecified)	-8.4	i	4.8	-6.1	2.6*
C=CCn1c(N)c(C(=O)NCC2CCCO2)c2nc3ccccc3nc21 (stereo unspecified)	-6.5	i	8.9	24.7	1.6
Cc1csc(NC(=O)c2nc3nc(C)cc(C)n3n2)n1	-10.4	i	-9.0	3.5	2.1*
CCN1CCc2c(sc(NC(=O)Nc3ccc(Cl)cc3)c2C(N)=O)C1	.	.	100.7*	.	.
CCOc1ccc2nc(NCCNC(=O)Nc3ccccc3)c(C#N)cc2c1	19.5	i	11.6	-3.4	1.5
O=C1NC(=S)N/C1=C/c1ccc(-c2cc(C(=O)O)ccc2Cl)o1	.	.	103.7*	.	.
Clc1ccc(Sc2oc(/C=N/n3cnnc3)cc2Br)cc1	1.6	i	5.3	15.7	0.9
Cc1cc2ncc(-c3ccc(Cl)cc3)c(N)n2n1	-6.0	i	15.2	-7.8	2*
COc1cc(C2NC(C(=O)O)CS2)ccc1OCc1ccccc1C#N (stereo unspecified)	4.1	i	5.7	6.8	2.1*
Cc1cc(C)nc(Nc2ncc(O)n2-c2ccc(C)c(C)c2)n1	.	i	.	.	2.6*
COc1ccc(OC)c(NC(=S)NC(NC(=O)c2ccccc2Cl)C(Cl)(Cl)Cl)c1 (stereo unspecified)	.	.	104.0*	.	.
CCOC(=O)COc1ccc2oc(C)c(C(=O)OC(C)C)c2c1	.	.	2.2	.	.
CCN(CC(=O)NCCc1ccc(S(N)(=O)=O)cc1)Cc1nc2cc(OC)c(OC)cc2c(=O)[nH]1	.	.	.	.	2.9*
COc1ccc2[nH]c(C)c(C/C=C(/C)Cl)c(=S)c2c1	.	.	8.8	.	.
CCOC(=O)C1=C(C)N=c2s/c(=C\c3ccc([N+](=O)[O-])o3)c(=O)n2C1c1ccc(OC)cc1 (stereo unspecified)	.	.	51.9*	.	.
Cc1nc(Nc2nc(O)cc(=O)[nH]2)nc2c(C)cccc12	.	.	103.4*	.	.
CCOc1ccc(C(=O)Nc2ccc3oc(-c4ccccc4Cl)nc3c2)cc1	.	.	5.5	.	.
COC(C(=O)Nc1ccc(S(=O)(=O)N2CCCCC2)cc1)c1ccccc1 (stereo unspecified)	.	.	.	.	2*
O=C(O)CCN1C(=O)/C(=C/c2ccc(-c3ccc([N+](=O)[O-])cc3)o2)SC1=S	.	.	4.8	.	.
COc1ccc2nc(NS(=O)(=O)c3ccc(Cl)cc3)c(Nc3ccc4[nH]c(=O)[nH]c4c3)nc2c1	.	.	3.3	.	.
CC1=NNC(=O)C1C(c1ccccc1)C(C#N)C#N (stereo unspecified)	.	.	.	.	2.2*
C=CCc1c(C)nc(C)nc1N/N=C/c1ccc([N+](=O)[O-])cc1	.	.	.	.	1.3
c1ccc2[nH]c(SCc3ccc(-c4nnco4)cc3)nc2c1	-5.2	i	8.5	2.8	2*
O=C(c1ccccc1)c1ccc2nc[nH]c2c1	3.4	i	4.7	0.2	2*
C/C(=N\NC(=O)c1cccc(S(=O)(=O)Nc2ccccc2Cl)c1)c1ccc(-n2ccnc2)cc1	.	.	.	.	1.5
SMILES	Cdc25B block	BAP1 inh	HePTP inh	MKP-1 inh	PLAP act
C=CCn1c(C)cc(C(=O)CSc2n[nH]c(N)n2)c1C	.	.	.	.	2.7*
COc1cc(/C=C2/SC(=S)NC2=O)c([N+](=O)[O-])cc1OC	.	.	-5.1	.	.
COc1cccc(C(=O)NC(NC(=S)Nc2cc(OC)ccc2OC)C(Cl)(Cl)Cl)c1 (stereo unspecified)	.	.	-2.0	.	.
Cc1[nH]nc2c1C(c1ccccn1)N(c1ccc(Br)cc1)C2=O (stereo unspecified)	1.7	i	6.3	29.0	1.6
CCc1cc(C(=O)Cc2ccc(F)cc2)c(O)cc1O	-5.2	i	6.6	3.5	.
Cc1ccc(N=Nc2c(N)[nH]n3c(=O)cc(-c4ccccc4)nc23)cc1	.	.	.	.	1.2
CCOC(=O)c1c(-n2c(C)cc(/C=C3/SC(N)=NC3=O)c2C)sc2c1CCCC2	.	.	5.9	.	.
O=C(O)/C=C/c1cccc(N2C(=O)C=CC2=O)c1	.	.	88.7*	.	.
O=C(c1cc2n(n1)C(C(F)(F)F)CC(c1ccco1)N2)N1CCCc2ccccc21 (stereo unspecified)	.	.	1.6	.	.
Cn1c(N)c(C(=O)c2cc(-c3ccccn3)nc3ccccc23)c(=O)[nH]c1=O	-3.2	i	7.0	-7.7	2*
Cn1c(CNc2ccccc2)nc2ccccc21	2.1	i	8.6	7.6	1.2
Cc1sc(NC(=O)c2cc(Cl)ccc2Cl)c(C#N)c1C	.	.	103.0*	.	.
Cc1ccc(OCCN2CCN(c3ncnc4sc(C)c(C)c34)CC2)cc1	.	.	.	.	2.2*
O=S(=O)(N/N=C/c1cccnc1)c1ccc(Br)cc1	.	.	8.2	.	.
O=C(c1ccccc1)c1cn[nH]c1-c1ccccc1O	.	.	.	.	2.2*
COc1ccc(-n2c(N)c(C(=O)NCC3CCCO3)c3nc4ccccc4nc32)c(OC)c1 (stereo unspecified)	3.0	.	2.2	40.4	2*
Cc1nnc(NC(=O)c2cc(-c3ccc(Cl)cc3)nc3ccccc23)s1	.	.	-11.0	.	.
Cc1sc(NC(=O)c2ccccc2C(=O)O)c(C#N)c1C	.	i	2.3	.	.
CCc1ccc(-n2nnnc2SCC(=O)NNC(=O)c2ccco2)cc1	.	.	.	.	2.3*
CC1CCN(C(=O)c2ccccc2NC(=O)c2ccco2)CC1	.	.	103.2*	.	.
CCOC(=O)c1ccc(N2NC(=O)/C(=C/c3ccc4c(c3)OCO4)C2=O)cc1	.	.	100.4*	.	.
O=C(NC(=S)NC1CCSC1=O)c1ccco1 (stereo unspecified)	.	.	103.4*	.	.
Cc1cccn2c(=O)c(/C=C3\SC(=S)N(Cc4ccco4)C3=O)c(NCCCn3ccnc3)nc12	.	.	62.2*	.	.
C=CCc1c(C)nc(C)nc1N/N=C/c1ccccc1O	.	.	.	.	2.5*
CCN(CC)C(=O)COc1ccc2oc(C)c(C(=O)OC(C)C)c2c1	-13.3	i	6.5	-6.9	2.6*
SMILES	Cdc25B block	BAP1 inh	HePTP inh	MKP-1 inh	PLAP act
COc1cc(C2c3c(-c4ccccc4)n[nH]c3C(=O)N2c2ccccc2)ccc1O (stereo unspecified)	3.1	i	4.8	36.0	2.2*
CCN1CCN(c2nc3ccccc3nc2C(C#N)S(=O)(=O)c2ccc(C)c(C)c2)CC1 (stereo unspecified)	.	.	.	.	2*
CCN(CC)C(=O)c1sc(NC(=O)c2cc(Cl)ccc2Cl)c(C#N)c1C	.	.	103.6*	.	.
Cc1cc(N2CCN(c3cccc(C(F)(F)F)c3)CC2)n2ncnc2n1	-16.9	i	-1.4	6.3	1
CCn1c2ccccc2c2nnc(-n3nc(C)c(Cc4ccccc4)c3C)nc21	.	.	12.9	.	.
COc1cc(-c2nnc(SC(C)C(=O)Nc3c(C)n(C)n(-c4ccccc4)c3=O)o2)cc(OC)c1OC (stereo unspecified)	.	.	.	.	2*
CCOC(=O)c1c(NC(=O)c2c(-c3ccccc3)noc2C)sc2c1CCC(CC)C2 (stereo unspecified)	.	.	2.4	.	.
COc1cc(/C=C2/C(=O)NN(c3ccc(Cl)cc3)C2=O)ccc1O	.	.	8.7	.	.
CCOC(=O)CSc1nnc(-c2cccc(OC)c2)n1-c1ccccc1	.	.	93.8*	.	.
O=C(O)C1Nc2c(C(=O)N3CCCC3)cccc2C2C=CCC12 (stereo unspecified)	.	.	94.0*	.	.
CCCc1[nH]nc2c1C(c1ccc(OC)c(Cn3nnc4ccccc43)c1)C(C#N)=C(N)O2 (stereo unspecified)	0.7	i	-5.8	-9.5	1.5
